In PubChem BioAssay (NCI) one finds growth data, which are given here for nine molecules.

The panel holds about 83,000 compounds, 20% with a hit somewhere; the sample as a whole holds those more often.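 The test compound was applied at a single concentration to cells in 96-well plates for 48 hours, and percent growth was recorded.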 Unmarked numbers belong to inactive results. Activity calls are given as the source filed them. Rule for the calls: active = growth percent below 10; inactive = the rest.

Common to all, as to assay: NCI-60 one-dose screen, 48 h (100 = growth as untreated, 0 = no growth, -100 = all killed)
Common to all, as to settings: 10 µM unless noted

Experiment [1] relates to SR leukemia.
In experiment [2] the test system is RPMI-8226 leukemia.
The test system of experiment [3] is OVCAR-8 ovarian.
The test system of experiment [4] is OVCAR-5 ovarian.
In experiment [5] the test system is OVCAR-4 ovarian.
Experiment [6] deals with SK-OV-3 ovarian.
Experiment [7] deals with IGROV1 ovarian.
The test system of experiment [8] is OVCAR-3 ovarian.
Experiment [9] concerns HS 578T breast.
The subject of experiment [10] is NCI/ADR-RES ovarian.
Experiment [11] has as its system BT-549 breast.
Experiment [12] deals with MDA-MB-435 melanoma.
In experiment [13] the test system is SW-620 colon.
Experiment [14] relates to MCF7 breast.
Experiment [15] has as its system HCT-116 colon.
For experiment [16], the system named is HCC-2998 colon.
Experiment [17] deals with KM12 colon.
Experiment [18] relates to T-47D breast.

Regarding `CC/C(=N\Nc1nc2ccccc2n1C)c1ccccn1`, the growth in experiment [1] was 3.71% (active); in [2], 10.4%; in experiment [3], 15.5%; in experiment [4] it was 29%; in [5], 11.5%; in [6], 11.6%. Further, the growth is 13.6% in experiment [7]; 25.8% in experiment [8]; 48.4% in experiment [9]; -5.99% (active) in [10]; 21% in [11]; 18.9% in [12]. Besides, the growth in experiment [13] is 30%; in [14], 8.78% (active); in [15], 11.7%; in experiment [16] it was 32.3%; in experiment [17], 18.5%.
As for `O=C1/C(=N\c2cc(=O)[nH]n2S(=O)(=O)c2ccccc2)Nc2ccccc21`, the growth in [1] was 89.7%; in experiment [2] it was 95.2%; in experiment [3] it was 102%; in [4], 105%; in experiment [5], 98.4%; in experiment [6] it was 105%. Besides, the growth in experiment [7] is 100%; in experiment [8] it was 104%; in [9], 91%; in experiment [10], 101%; in [11], 106%; in experiment [12], 108%. Also, the growth was 99.3% in experiment [13]; 96.5% in [14]; 99.3% in experiment [15]; 104% in experiment [16]; 99.4% in experiment [17].
For the molecule `Cc1[nH]n(C(=S)Nc2nc3cc(Cl)c(F)cc3s2)c(=O)c1N=Nc1ccc(F)c(Cl)c1`, the growth was -45.2% (active) in experiment [1]; 70.9% in experiment [2]; 103% in [3]; 103% in experiment [4]; 91.5% in experiment [5]; 97.8% in experiment [6]. In addition, the growth is 88.4% in experiment [7]; 98.2% in [8]; 85% in [9]; 103% in [10]; 79.6% in experiment [18]; 124% in [12]. For the same molecule, the growth in experiment [13] was 102%; in experiment [14], 80.8%; in experiment [16] it was 114%; in experiment [17], 110%.
Consider `COC(=O)C(Cc1cnc[nH]1)N1CC(=O)N2[C@@H](c3ccccc3)SC[C@H]2C1=O` (some centres not stated), for which the growth in experiment [1] was 106%; in [2] it was 105%; in experiment [3], 98.4%; in [4], 103%; in experiment [5], 111%; in experiment [6], 115%. The growth is 116% in [7]; 111% in experiment [8]; 106% in experiment [9]; 107% in experiment [10]; 108% in experiment [18]; 103% in experiment [12]. Also, the growth was 106% in experiment [14], 103% in [15], 99.6% in experiment [16] and 108% in experiment [17].
With `Clc1ccc(N/N=C(\c2ccccc2)c2ccccn2)nc1`, the growth in [1] is 1.95% (active); in experiment [2], 4.95% (active); in experiment [3], 11.3%; in experiment [4] it was 36.2%; in experiment [5], 30.7%; in experiment [6] it was 12.5%. The growth in experiment [7] is 12.7%; in experiment [8] it was 12.3%; in experiment [9], 34.1%; in experiment [10] it was -12.9% (active); in [11], 16.7%; in [12] it was 26.6%. The growth in [13] is 27.2%; in [14] it was 3.62% (active); in [15] it was 2.71% (active); in experiment [16], 35.9%; in experiment [17], 21.7%.
On to `CCc1c(C)c2ccc(OCC(=O)N=Nc3c(O)[nH]c4ccccc34)c(C)c2oc1=O`, for which the growth in experiment [1] was 8.17% (active); in [2], -3.81% (active); in experiment [3] it was -11.3% (active); in experiment [4], 24%; in experiment [5], -21.7% (active); in experiment [6] it was 80.9%. The growth in experiment [7] is 7.99% (active); in experiment [8] it was -58.2% (active); in [9], -5.77% (active); in experiment [10] it was 47.7%; in experiment [11], 11.3%; in experiment [12], 0.887% (active). Also, the growth in [13] was -29.2% (active); in experiment [14] it was -4.72% (active); in [15], -7.72% (active); in experiment [16], -2.02% (active); in experiment [17], -23.4% (active).
As to `COC(=O)c1ccc2[nH]c(O)c(C(=Nc3ccc(N(C)C(=O)CN4CCN(C)CC4)cc3)c3ccc(C)cc3)c2c1`, the growth in [1] is -28.2% (active); in [2], -32.2% (active); in experiment [3] it was -17.8% (active); in experiment [4], 29.7%; in experiment [5], -64.3% (active); in experiment [6], -12.2% (active). The growth in experiment [7] was 1.53% (active); in [8], -60.2% (active); in experiment [9], -2.52% (active); in experiment [10], 70.7%; in experiment [11] it was -39.5% (active); in [12], 10.3%. Further, the values for the growth in [14], in experiment [15] and in [17] were -67.8% (active), -66.1% (active) and -17.3% (active), respectively.
Regarding `COC(=O)[C@H](Cc1cn(C)cn1)NC(=O)[C@H](CC(=O)OCc1ccccc1)NC(=O)Nc1cc(C(F)(F)F)cc(C(F)(F)F)c1`, the growth in experiment [1] was -46.4% [100 µM] (active); in experiment [2] it was -65.4% [100 µM] (active); in [3] it was -77.4% [100 µM] (active); in experiment [4], -93.2% [100 µM] (active); in experiment [5] it was -78% [100 µM] (active); in experiment [6] it was -100% [100 µM] (active). Further, the growth in experiment [7] was -82.4% [100 µM] (active); in experiment [8] it was -99% [100 µM] (active); in experiment [10], -28.4% [100 µM] (active); in experiment [18], -62.1% [100 µM] (active); in experiment [11], -96.6% [100 µM] (active); in experiment [12], -91.9% [100 µM] (active). The growth in experiment [13] is -59.2% [100 µM] (active); in experiment [14], -60.5% [100 µM] (active); in [15] it was -97.9% [100 µM] (active); in experiment [16] it was -91.5% [100 µM] (active); in experiment [17] it was -89.8% [100 µM] (active).
Consider `CC(C)(C)c1ccc(OCCOC(=O)CBr)cc1`, for which the growth in experiment [1] was 44.7%; in [2] it was 88.2%; in experiment [3], 83.8%; in experiment [4], 104%; in [5], 98.8%; in experiment [6], 104%. Besides, the growth is 2.57% (active) in experiment [7]; 101% in experiment [8]; 108% in experiment [9]; 108% in experiment [10]; 112% in experiment [12]; 98.3% in [14]. The growth is 83.7% in experiment [15], 104% in experiment [16] and 87.7% in [17].
